# “And” between values parts separate entries of the source, which are not always exact repeats. Identical values can stand only once. Inconclusive results are not listed. Where a call stands in place of a potency, no number is given. More than one record can exist for a structure, and the calls need not agree. The source made the active and inactive calls. Unless noted, calls come from the whole dose curve; as a rule, active = well fitted curve in the direction sought with a large enough effect in the repeat runs; inconclusive = weak or mixed curves; inactive = no such curve, though single readings can be large; an effect the other way counts as inactive or inconclusive.
# Columns and labels:
# [1] = biological target: Acetylcholinesterase (Homo sapiens) (UniProt P22303); assay: Acetylcholinesterase (AChE) small molecule antagonists: enzyme-based qHTS assay with human liver microsomes (AID 1347399; calls by dose curve; note: nearly all actives have a fitted effect of over 60% in size); settings: Potency: qHTS inhibition
# Acetylcholinesterase (Homo sapiens), sequence (P22303 whole entry, looked up): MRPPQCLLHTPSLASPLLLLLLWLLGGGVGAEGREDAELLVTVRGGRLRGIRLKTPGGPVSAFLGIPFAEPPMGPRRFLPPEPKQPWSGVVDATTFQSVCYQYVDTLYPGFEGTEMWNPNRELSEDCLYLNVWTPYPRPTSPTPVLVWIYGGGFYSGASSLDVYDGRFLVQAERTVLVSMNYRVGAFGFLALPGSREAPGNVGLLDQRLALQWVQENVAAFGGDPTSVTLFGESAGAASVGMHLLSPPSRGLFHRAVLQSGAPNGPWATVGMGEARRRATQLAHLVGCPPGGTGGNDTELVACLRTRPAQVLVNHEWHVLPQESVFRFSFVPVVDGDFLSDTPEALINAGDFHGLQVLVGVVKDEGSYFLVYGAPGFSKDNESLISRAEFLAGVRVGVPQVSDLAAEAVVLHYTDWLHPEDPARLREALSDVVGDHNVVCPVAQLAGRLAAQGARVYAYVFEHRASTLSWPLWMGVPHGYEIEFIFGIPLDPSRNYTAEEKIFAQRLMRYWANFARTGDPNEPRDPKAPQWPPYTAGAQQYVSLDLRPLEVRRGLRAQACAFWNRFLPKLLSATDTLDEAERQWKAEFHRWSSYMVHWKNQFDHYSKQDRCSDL
# Summary of the method: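 Recombinant human AChE (50 mU/mL in the enzyme mix) and human liver microsomes (0.25 mg/mL final) were preincubated with compound and NADPH (0.25 mg/mL final) for 30 min at 37 C. Acetylthiocholine/DTNB was then added; thiocholine was read colorimetrically after 10 min at room temperature.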
# [2] = biological target: Cytochrome P450 2D6 (Homo sapiens) (UniProt P10635); assay: Cytochrome P450 Family 2 Subfamily D Member 6 (CYP2D6) small molecule antagonists: luciferase reporter qHTS assay (AID 1671196); note: nearly all actives have a fitted effect of over 50% in size; note: potency is the fitted concentration of half-maximal effect
# Cytochrome P450 2D6 (Homo sapiens), sequence (P10635 whole entry, looked up): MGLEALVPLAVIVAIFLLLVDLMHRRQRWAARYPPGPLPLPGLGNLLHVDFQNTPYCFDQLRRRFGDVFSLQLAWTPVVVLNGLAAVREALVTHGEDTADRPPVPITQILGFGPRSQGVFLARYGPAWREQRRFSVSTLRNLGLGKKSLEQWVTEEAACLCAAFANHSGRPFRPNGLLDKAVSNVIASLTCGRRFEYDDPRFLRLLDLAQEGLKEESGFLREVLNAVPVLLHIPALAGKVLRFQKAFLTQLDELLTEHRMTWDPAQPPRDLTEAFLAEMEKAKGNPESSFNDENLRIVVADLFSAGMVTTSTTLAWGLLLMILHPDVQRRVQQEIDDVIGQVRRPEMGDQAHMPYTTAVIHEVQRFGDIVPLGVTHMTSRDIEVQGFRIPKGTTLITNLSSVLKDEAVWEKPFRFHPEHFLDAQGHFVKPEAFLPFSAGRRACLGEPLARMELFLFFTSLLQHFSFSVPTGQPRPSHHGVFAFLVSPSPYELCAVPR
# Summary of the method: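 Room-temperature luminescent CYP2D6 activity assay: compound preincubated 10 min with enzyme–substrate mix, NADPH-initiated reaction 1 h, detection reagent 20 min before reading.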
# [3] = biological target: Cytochrome P450 2C19 (Homo sapiens) (UniProt P33261); assay: Cytochrome P450 Family 2 Subfamily C Member 19 (CYP2C19) small molecule antagonists: luciferase reporter qHTS assay (AID 1671197); note: nearly all actives have a fitted effect of over 65% in size; note: potency is the fitted concentration of half-maximal effect
# Cytochrome P450 2C19 (Homo sapiens), sequence (P33261 whole entry, looked up): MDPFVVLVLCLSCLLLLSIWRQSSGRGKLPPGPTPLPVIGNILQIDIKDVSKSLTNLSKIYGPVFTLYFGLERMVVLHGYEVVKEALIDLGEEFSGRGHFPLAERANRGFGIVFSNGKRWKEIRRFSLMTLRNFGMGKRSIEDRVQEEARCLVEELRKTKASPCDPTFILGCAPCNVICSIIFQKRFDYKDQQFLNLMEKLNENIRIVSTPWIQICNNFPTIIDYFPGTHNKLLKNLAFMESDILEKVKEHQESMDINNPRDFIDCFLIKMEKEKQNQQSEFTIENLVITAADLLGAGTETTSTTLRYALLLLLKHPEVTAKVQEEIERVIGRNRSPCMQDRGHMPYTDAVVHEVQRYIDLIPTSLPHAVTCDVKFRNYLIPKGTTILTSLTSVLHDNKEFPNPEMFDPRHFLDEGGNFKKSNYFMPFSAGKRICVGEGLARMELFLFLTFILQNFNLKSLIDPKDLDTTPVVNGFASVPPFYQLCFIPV
# Summary of the method: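 Compounds were tested on CYP2C19 activity via proluciferin conversion to luciferin. The 37C, 1 h reaction followed NADPH addition; detection reagent stopped it.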
# [4] = biological target: Cytochrome P450 2C9 (Homo sapiens) (UniProt P11712); assay: Cytochrome P450 Family 2 Subfamily C Member 9 (CYP2C9) small molecule antagonists: luciferase reporter qHTS assay (AID 1671198); note: nearly all actives have a fitted effect of over 50% in size; note: potency is the fitted concentration of half-maximal effect
# Cytochrome P450 2C9 (Homo sapiens), sequence (P11712 whole entry, looked up): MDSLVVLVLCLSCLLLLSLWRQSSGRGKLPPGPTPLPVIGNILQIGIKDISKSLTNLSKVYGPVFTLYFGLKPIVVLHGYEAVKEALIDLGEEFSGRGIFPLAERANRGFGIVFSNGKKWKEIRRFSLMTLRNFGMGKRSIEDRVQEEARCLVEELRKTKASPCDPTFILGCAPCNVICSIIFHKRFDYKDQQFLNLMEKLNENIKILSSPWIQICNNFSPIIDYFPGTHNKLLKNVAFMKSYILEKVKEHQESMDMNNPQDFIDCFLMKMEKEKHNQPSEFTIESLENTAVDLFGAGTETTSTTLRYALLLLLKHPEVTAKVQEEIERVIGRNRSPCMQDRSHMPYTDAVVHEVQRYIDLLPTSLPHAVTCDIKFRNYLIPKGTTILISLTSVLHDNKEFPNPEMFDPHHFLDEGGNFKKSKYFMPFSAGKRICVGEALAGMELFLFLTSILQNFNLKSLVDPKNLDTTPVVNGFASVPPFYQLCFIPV
# Summary of the method: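 P450-Glo proluciferin substrate with CYP2C9 enzyme; 10 min RT preincubation, then NADPH regeneration 1 h at 37C; luciferin detection reagent 20 min RT, luminescence in relative luminescence units.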
# [5] = biological target: Cytochrome P450 1A2 (Homo sapiens) (UniProt P05177); assay: Cytochrome P450 Family 1 Subfamily A Member 2 (CYP1A2) small molecule antagonists: luciferase reporter qHTS assay (AID 1671199); note: nearly all actives have a fitted effect of over 50% in size; note: potency is the fitted concentration of half-maximal effect
# Cytochrome P450 1A2 (Homo sapiens), sequence (P05177 whole entry, looked up): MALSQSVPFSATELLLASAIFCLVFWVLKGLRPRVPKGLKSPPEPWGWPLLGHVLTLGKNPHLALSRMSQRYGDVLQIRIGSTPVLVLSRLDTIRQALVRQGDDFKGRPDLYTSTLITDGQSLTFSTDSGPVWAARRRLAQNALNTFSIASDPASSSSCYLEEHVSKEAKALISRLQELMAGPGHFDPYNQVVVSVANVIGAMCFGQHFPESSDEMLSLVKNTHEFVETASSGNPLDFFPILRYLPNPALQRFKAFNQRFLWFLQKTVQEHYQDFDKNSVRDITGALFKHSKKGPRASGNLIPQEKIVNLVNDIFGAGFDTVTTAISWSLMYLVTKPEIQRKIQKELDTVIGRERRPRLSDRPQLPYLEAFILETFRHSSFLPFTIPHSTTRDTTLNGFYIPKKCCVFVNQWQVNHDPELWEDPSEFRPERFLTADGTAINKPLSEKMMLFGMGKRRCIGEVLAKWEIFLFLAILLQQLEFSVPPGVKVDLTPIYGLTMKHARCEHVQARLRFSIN
# Summary of the method: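 Room-temperature CYP1A2 reaction with proluciferin substrate: compounds added from DMSO, 10 min preincubation, NADPH regeneration for 1 h. Luciferin detection reagent then added; luminescence recorded as RLU.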
# [6] = biological target: Voltage-gated inwardly rectifying potassium channel KCNH2 (Homo sapiens) (UniProt Q12809); assay: Human Ether-a-go-go-Related Gene (hERG) channel small molecule antagonists: fluorescence cell-based qHTS assay (AID 1671200); note: nearly all actives have a fitted effect of over 50% in size; note: potency is the fitted concentration of half-maximal effect
# Voltage-gated inwardly rectifying potassium channel KCNH2 (Homo sapiens), sequence (Q12809 whole entry, looked up): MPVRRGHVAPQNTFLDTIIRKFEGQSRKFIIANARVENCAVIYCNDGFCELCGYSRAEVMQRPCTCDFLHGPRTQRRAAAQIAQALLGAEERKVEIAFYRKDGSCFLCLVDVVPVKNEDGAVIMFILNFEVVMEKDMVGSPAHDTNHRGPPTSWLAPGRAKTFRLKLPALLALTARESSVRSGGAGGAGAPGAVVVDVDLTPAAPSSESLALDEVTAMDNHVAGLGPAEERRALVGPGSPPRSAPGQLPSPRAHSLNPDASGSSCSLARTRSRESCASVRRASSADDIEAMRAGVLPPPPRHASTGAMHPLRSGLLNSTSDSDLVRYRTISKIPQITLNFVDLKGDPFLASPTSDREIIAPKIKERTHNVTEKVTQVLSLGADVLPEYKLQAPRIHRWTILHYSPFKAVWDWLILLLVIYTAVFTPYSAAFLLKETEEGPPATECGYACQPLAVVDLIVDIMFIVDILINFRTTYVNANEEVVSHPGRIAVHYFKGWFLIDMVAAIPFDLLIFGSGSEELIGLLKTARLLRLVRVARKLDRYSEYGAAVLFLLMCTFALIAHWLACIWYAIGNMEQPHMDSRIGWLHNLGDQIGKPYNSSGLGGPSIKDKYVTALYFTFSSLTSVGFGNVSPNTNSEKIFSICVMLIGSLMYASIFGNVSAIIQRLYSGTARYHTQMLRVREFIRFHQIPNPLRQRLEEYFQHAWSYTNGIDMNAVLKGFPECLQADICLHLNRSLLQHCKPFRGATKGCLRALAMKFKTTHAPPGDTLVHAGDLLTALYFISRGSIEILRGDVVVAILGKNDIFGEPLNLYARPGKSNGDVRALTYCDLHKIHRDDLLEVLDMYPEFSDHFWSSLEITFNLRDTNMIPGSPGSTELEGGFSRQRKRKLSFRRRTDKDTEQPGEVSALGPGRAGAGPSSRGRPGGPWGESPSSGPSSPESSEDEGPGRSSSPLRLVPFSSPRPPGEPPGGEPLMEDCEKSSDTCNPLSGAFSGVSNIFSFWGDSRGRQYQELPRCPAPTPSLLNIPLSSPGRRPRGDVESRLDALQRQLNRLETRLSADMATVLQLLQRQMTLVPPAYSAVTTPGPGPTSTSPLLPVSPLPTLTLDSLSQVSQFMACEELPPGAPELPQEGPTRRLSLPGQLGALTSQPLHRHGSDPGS
# Summary of the method: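 Fluorescence at 540 nm emission (480 nm excitation) was recorded kinetically for 2 min at 1-second intervals once the thallium-containing stimulus reached cells previously loaded with FluxOR II dye.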
# [7] = biological target: Cytochrome P450 3A4 (Homo sapiens) (UniProt P08684); assay: Cytochrome P450 Family 3 Subfamily A Member 4 (CYP3A4) small molecule antagonists: luciferase reporter qHTS assay (AID 1671201); note: nearly all actives have a fitted effect of over 50% in size; note: potency is the fitted concentration of half-maximal effect
# Cytochrome P450 3A4 (Homo sapiens), sequence (P08684 whole entry, looked up): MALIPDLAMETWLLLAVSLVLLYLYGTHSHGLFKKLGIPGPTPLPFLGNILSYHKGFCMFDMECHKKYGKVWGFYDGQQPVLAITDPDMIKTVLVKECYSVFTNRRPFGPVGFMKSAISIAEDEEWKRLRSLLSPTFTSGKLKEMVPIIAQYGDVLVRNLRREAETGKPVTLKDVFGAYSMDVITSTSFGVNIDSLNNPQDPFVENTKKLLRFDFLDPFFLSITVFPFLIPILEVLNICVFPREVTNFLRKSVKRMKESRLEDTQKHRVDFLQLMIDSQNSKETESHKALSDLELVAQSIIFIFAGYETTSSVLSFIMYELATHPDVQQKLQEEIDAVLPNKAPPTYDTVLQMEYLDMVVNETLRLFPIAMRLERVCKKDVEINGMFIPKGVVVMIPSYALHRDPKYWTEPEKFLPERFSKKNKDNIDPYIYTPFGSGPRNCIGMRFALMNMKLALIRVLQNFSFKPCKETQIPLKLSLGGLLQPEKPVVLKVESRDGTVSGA
# Summary of the method: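 qHTS, 1536-well. CYP3A4 + proluciferin substrate, cpd 10 min RT → NADPH regen 1 h RT → detection reagent 20 min → luminescence (RLU). Ketoconazole positive control.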
# [8] = biological target: Acetylcholinesterase (Homo sapiens) (UniProt P22303); assay: Acetylcholinesterase (AChE) small molecule antagonists: fluorescence cell-based qHTS assay (AID 1347398; calls by dose curve; note: nearly all actives have a fitted effect of over 50% in size; note: potency is the fitted concentration of half-maximal effect); settings: Potency: AChE activity
# Summary of the method: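 SH-SY5Y, 2,000 cells/well, attached overnight; cmpd 30 min 37 C; acetylthiocholine/Thiolite Green cocktail 40 min RT; fluorescence Ex/Em 490/520 nm.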
SMILES,Potency [1],Potency [2],Potency [3],Potency [4],Potency [5],Potency [6],Potency [7],Potency [8]
c1ccc2c(c1)CCCC2,inactive,7.25 µM (active) and inactive,inactive,inactive,inactive,inactive,inactive,
C[C@]12CC[C@H](O)CC1=CC[C@@H]1[C@@H]2CC[C@]2(C)C(=O)CC[C@@H]12,inactive,inactive,79.7 µM (active) and 71 µM (active) and inactive,44.8 µM (active) and 31.7 µM (active) and 19.5 µM (active),inactive,,inactive,
CC12CC1(C)C(=O)N(c1cc(Cl)cc(Cl)c1)C2=O (stereo not drawn),inactive,inactive,22.4 µM (active),,9.99 µM (active) and 14.2 µM (active),inactive,inactive,
N#CN=C(N)N,inactive,inactive,inactive,inactive,inactive,inactive,inactive,
CC(C)(C)C(=O)CCl,inactive,inactive,inactive,inactive,inactive,inactive,inactive,
CCOP(=S)(OCC)Oc1ccc([N+](=O)[O-])cc1,,,128 nM (active) and 109 nM (active),1.61 µM (active) and 976 nM (active),1.02 µM (active) and 976 nM (active),,2.27 µM (active) and 2.75 µM (active),71.9 µM (active) and 15.5 µM (active)
CCSC(=O)N1CCCCCC1,inactive,30.8 µM (active) and inactive,34.6 µM (active),38.8 µM (active) and inactive,inactive,inactive,30.8 µM (active) and inactive,
CN(C)CCC#N,inactive,inactive,inactive,inactive,inactive,inactive,inactive,
Nc1ncc([N+](=O)[O-])s1,,inactive,71.6 µM (active) and 50.2 µM (active),63.3 µM (active),,inactive,inactive,inactive
O=S(=O)(O)OOS(=O)(=O)O,inactive,inactive,inactive,inactive,31.6 µM (active) and inactive,inactive,inactive,
Cc1ccc(O)c(C)c1,inactive,inactive,inactive,,70 µM (active) and 29.5 µM (active),inactive,inactive,
COS(=O)(=O)OC,inactive,inactive,inactive,inactive,inactive,inactive,inactive,
O=C/C=C/c1ccccc1,inactive,inactive,inactive and 79.6 µM (active),inactive,inactive and 39.9 µM (active),inactive,inactive,
Nc1ccc([As](=O)(O)O)cc1,inactive,inactive,inactive,inactive,inactive,inactive,34.6 µM (active) and inactive,
O=[N+]([O-])c1cc([As](=O)(O)O)ccc1O,inactive,inactive,inactive,inactive,inactive,inactive,inactive,
O=[N+]([O-])c1ccc(Cl)cc1,inactive,inactive,inactive,inactive,inactive,inactive,inactive,
C=CC(=O)OCCCCCC(C)C,inactive,inactive,inactive,inactive,inactive,inactive,inactive,
Clc1cnc(Oc2ccc(Oc3ncc(Cl)cc3Cl)cc2)c(Cl)c1,inactive,inactive,inactive,inactive,24.9 µM (active) and inactive,19.5 µM (active),inactive,
CC(C)c1cccc(C(C)C)c1O,,,,,,inactive,,inactive
ClCCOCCCl,,inactive,inactive,inactive,inactive,inactive,inactive,inactive
O=C(O)COc1ccccc1,,inactive,inactive,inactive,inactive,inactive,inactive,inactive
Sc1ccccc1,inactive,inactive,18.1 µM (active) and 40.1 µM (active),32.2 µM (active) and 31.9 µM (active) and 56.4 µM (active),,inactive,inactive,
CCCCCCCCCCCCCCCCCC(=O)O,,35.3 µM (active) and inactive,281 nM (active) and inactive,1.12 µM (active) and inactive,2.5 µM (active) and inactive,inactive,inactive,
